Rows were chosen to be rich in hits. Some 3.5% of all compounds tested hit in one or more screens of this group.
TEAD-YAP block: TEAD-YAP interaction inhibition | hit rate 1.4% among 640,000 | HEK-TIYL cells, TEAD-Gal4/YAP UAS-luciferase luminescence | inhibition, % at 9.12 µM; in the data active means inhibition above about 32%;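 further: 0% = median of test compound wells and 100% = reference inhibitor wells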
MITF inh: inhibitors of human MITF. AID 1259374. AlphaScreen MITF homodimerization, bead proximity signal. inhibition, % at 2.6 µM. O75030. hit rate 0.91% among 650,000; in the data active means inhibition above about 50%;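 further: 0% = vehicle wells with protein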
GPR151 activ: activates the human receptor GPR151; Q8TDV0; PathHunter beta-arrestin GPR151 cells, luminescence; activation, % at 11.2 µM; hit rate 1% among 650,000; AID 1508602; in the data active means activation above about 4.9%;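 further: 0% = median of compound wells and 100% = cells with positive control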
Target sequence (Q8TDV0 whole entry, looked up): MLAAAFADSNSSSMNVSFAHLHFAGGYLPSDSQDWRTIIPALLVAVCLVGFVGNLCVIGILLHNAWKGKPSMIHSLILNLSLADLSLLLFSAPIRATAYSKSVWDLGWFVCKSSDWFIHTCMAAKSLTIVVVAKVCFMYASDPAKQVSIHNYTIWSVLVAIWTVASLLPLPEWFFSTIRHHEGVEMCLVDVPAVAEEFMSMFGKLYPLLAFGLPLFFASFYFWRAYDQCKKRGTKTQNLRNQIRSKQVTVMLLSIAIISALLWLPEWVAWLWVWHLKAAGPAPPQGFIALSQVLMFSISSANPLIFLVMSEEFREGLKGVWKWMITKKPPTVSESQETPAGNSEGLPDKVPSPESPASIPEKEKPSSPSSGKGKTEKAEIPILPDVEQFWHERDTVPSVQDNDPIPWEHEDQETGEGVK
FBW7 act: human FBW7 E3 ligase activation, primary screen; hit rate 0.13% among 650,000; AlphaScreen FBW7–phospho-cyclin E peptide binding, activator screen; normalized activity (activation), % at 26.1 µM; in the data active means normalized activity above about 1.9%;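 further: purified mutant Fbw7 with reduced substrate affinity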
MITF inh conf: human MITF inhibition, confirmation. inhibition, % at 2.6 µM. AlphaScreen MITF homodimerization, biotin/His-MITF beads. hit rate 16% among 4,700. shares compounds with MITF inh;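 active means inhibition above a cutoff derived from the DMSO control wells, cut at about 28% in these data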;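 further: 0% = MITF dimer wells with DMSO only; inhibitors lower the bead chemiluminescence by keeping MITF from dimerizing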
AS interf ctr: optically interferes with AlphaScreen signal; shares compounds with MITF inh; LysRS AlphaScreen counterscreen, signal interference, triplicate; inhibition, % at 2.6 µM; hit rate 7.6% among 4,700; AID 1259376;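 active means inhibition above a cutoff derived from the DMSO control wells, cut at about 30% in these data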
Active calls of the source: *; · = not tested or not shown.

SMILES | TEAD-YAP block | MITF inh | GPR151 activ | FBW7 act | MITF inh conf | AS interf ctr
CN1CCc2c1nc1ccccc1c2NC(=O)CNC1CC1 | -7 | 53* | 0 | 0 | 16 | 24
O=S(=O)(c1ccccc1)N1CCN(CC2CC=CCC2)CC1 (configuration not stated) | 2 | 52* | 0 | 0 | -1 | 1
O=C(O)Cc1cc(=O)n(-c2ccccn2)[nH]1 | -4 | 117* | -1 | -1 | 118* | 100*
Cc1ccc(S(=O)(=O)Cn2nnnc2CN2CCN(c3ccccc3)CC2)cc1 | 0 | -1 | 0 | 0 | · | ·
CN(C)c1cccc(Nc2nc3ncnc(NCCCN4CCCC4=O)c3[nH]2)c1 | -3 | 53* | 2 | 0 | 4 | 15
CCOC(=O)C1CCCn2c1nc1c(c2=O)CCCC1 (configuration not stated) | 7 | 2 | 0 | 0 | · | ·
O=C(Cn1nc(-c2ccc3c(c2)OCCO3)ccc1=O)Nc1ccccc1-c1ccccc1 | 5 | 72* | 0 | 0 | 9 | 10
COc1ccc(OC)c(CN2CCN(C(=O)c3cccnc3)CC2)c1 | -5 | 59* | -2 | 1 | 6 | 18
COc1ccc(CN2CCN(Cc3ccccc3Br)CC2)c(OC)c1OC | -6 | 81* | -1 | 0 | 18 | 8
CCN(CC)Cc1ccc(C(=O)NCc2cnc3ccccc3c2)c(=O)[nH]1 | 10 | -8 | 1 | 0 | · | ·
COc1ccc(CN2CCN(Cc3ccc(SC)cc3)CC2)c(OC)c1 | 12 | 70* | 0 | 0 | 5 | 18
CC(NCCN(C)C)C(=O)NCc1ccco1 (configuration not stated) | -2 | -1 | 1 | 0 | · | ·
COc1cccc(C(=O)N2CCN(Cc3ccccc3Br)CC2)c1 | -5 | 65* | 1 | 0 | 7 | 16
COC(=O)CCCC(=O)N1CCCC(C(=O)Nc2cccc(-c3cc4ccccc4[nH]3)c2)C1 (configuration not stated) | -3 | -3 | -1 | 0 | · | ·
Clc1ccccc1CN1CCN(C2CCCCCC2)CC1 | -3 | 74* | 0 | 0 | 0 | 1
Cc1ncsc1CCC(=O)NCc1nc(N2CCCC2)c2cccc(C)c2n1 | -5 | -1 | -1 | 0 | · | ·
CN1C(=O)/C(=C2\SC(N3CCOCC3)=NC2=O)c2ccccc21 | -8 | 16 | -2 | 1 | · | ·
Clc1nc(NCc2nc3ccccc3[nH]2)c2ncn(-c3ccccc3)c2n1 | 3 | -8 | 2 | 0 | · | ·
COC(=O)c1sc2cc([N+](=O)[O-])cc(Sc3ccccc3)c2c1N | 1 | -1 | 0 | 0 | · | ·
c1cc(NC2CCCNC2)n2ncc(-c3ccoc3)c2n1 (configuration not stated) | -62 | 68* | 1 | 0 | 11 | 17
N#CC1=C(N)Oc2ccc3ccccc3c2C1c1ccc(Br)cc1 (configuration not stated) | 4 | 1 | 1 | 0 | · | ·
CCCCNC(=O)c1ccc(CN(c2ccccc2)S(C)(=O)=O)cc1 | 0 | 92* | -1 | 0 | 0 | -4
CCc1ccccc1NC(=O)CN(c1ccc(C)cc1)S(C)(=O)=O | 9 | 13 | 0 | 0 | · | ·
CN(C)c1ccc(C2C(=O)N(C3CCCCC3)CC(=O)N2Cc2cccs2)cc1 (configuration not stated) | 30 | 0 | 1 | 0 | · | ·
COc1ccc(OC)c(CN2CCN(C3CCC(C)CC3)CC2)c1 (configuration not stated) | 2 | 57* | 1 | 0 | 9 | -4
SMILES | TEAD-YAP block | MITF inh | GPR151 activ | FBW7 act | MITF inh conf | AS interf ctr
CCSc1nnc(NC(=O)c2cccc([N+](=O)[O-])c2C)s1 | 7 | -15 | 0 | 0 | · | ·
COc1ccc(OC)c(CN2CCN(S(=O)(=O)c3ccc(F)cc3)CC2)c1 | 5 | 58* | -1 | 1 | 12 | 18
O=C1/C(=C\c2ccco2)CC2CC1C/C(=C/c1ccco1)C2=O | 1 | 52* | -2 | 0 | 17 | -12
CCCCC(=O)Nc1ccccc1-c1nnn(CC(=O)Nc2ccccc2)n1 | -3 | -5 | 1 | 0 | · | ·
Cc1nc2c3ccccc3nc(SCC(=O)c3ccccc3)n2n1 | 14 | -3 | -1 | 0 | · | ·
Fc1ccc(NCc2nnc(SCCN3CCOCC3)n2-c2ccccc2)cc1 | 3 | 67* | -1 | 0 | 11 | 10
CC(=O)Nc1nc(C)c(C(=O)Nc2cccc(Cl)c2)s1 | 2 | 0 | 1 | 0 | · | ·
CC1CN(Cc2ccccc2Br)CC(C)O1 (configuration not stated) | 0 | 67* | -1 | 0 | 1 | 4
O=C(c1ccccc1F)N1CCN(Cc2ccc(Cl)cc2)CC1 | 18 | 56* | -2 | 0 | 13 | 11
CCC(C)N1CCN(CC2CC3C=CC2C3)CC1 (configuration not stated) | -8 | 73* | 0 | 0 | -3 | 1
Cc1sc2nc(SC/C=C/c3ccccc3)n(-c3ccccc3)c(=O)c2c1C | -6 | -6 | 1 | 0 | · | ·
CC1Cc2cc(/C=C3\N=C(c4cccc(F)c4)OC3=O)ccc2O1 (configuration not stated) | 0 | 9 | -2 | 0 | · | ·
Cc1[nH]n(-c2ccccc2)c(=O)c1C(N)=NC(=O)c1ccccc1 | 11 | -8 | 1 | 0 | · | ·
Cc1ccccc1C(OCC(O)CNCc1ccccn1)c1ccccc1 (configuration not stated) | -7 | 51* | 2 | -1 | 13 | 33*
COC(=O)C1=C(C)N(c2cccc(OC)c2)C(=O)C1 | 3 | -18 | 1 | 0 | · | ·
c1ccc(CNc2cc(Nc3ccncn3)ncn2)cc1 | 0 | 7 | 2 | 0 | · | ·
O=C(Cc1ccccc1F)Nc1ccc2c(c1)CN(C(=O)c1csnn1)CC2 | -10 | -10 | -2 | 0 | · | ·
COc1cccc(C(=O)N2CCN(Cc3ccncc3)CC2)c1 | -3 | 68* | -1 | 0 | 15 | 17
Cc1cnc(Nc2ccccn2)nc1Nc1ccc(N2CCOCC2)cc1 | 7 | 8 | 1 | -1 | · | ·
O=C(NCCc1ccc(F)cc1)c1ccc(-n2cc(NC(=O)C3CCOCC3)cn2)cc1 | -8 | -2 | 0 | 0 | · | ·
COc1ccc(-c2nc(Nc3cc(OC)c(OC)c(OC)c3)c3ncn(C4CCCCC4)c3n2)cc1 | 4 | 3 | -1 | 0 | · | ·
CC1(C)C(=O)Nc2ccccc2N1C(=O)CN1C(=O)c2ccccc2C1=O | -4 | -3 | 0 | 0 | · | ·
COCCNc1cc(-c2ccccn2)nc(-c2ccccn2)n1 | 22 | 116* | 1 | -1 | 118* | 100*
O=C(/C(Br)=C/NCCCn1ccnc1)C(F)(F)F | 6 | 65* | 0 | 0 | 40* | 99*
Nc1c(C(=O)Nc2ccccc2)sc2nc3c(cc12)CCC3 | 30 | -8 | 2 | 0 | · | ·

Screens (PubChem BioAssay)
